Results from the supplement of paper PMC4022240.
± gives the standard deviation.

T1: HaloTag-ATRX ADD domain (163-292)
T1 chain: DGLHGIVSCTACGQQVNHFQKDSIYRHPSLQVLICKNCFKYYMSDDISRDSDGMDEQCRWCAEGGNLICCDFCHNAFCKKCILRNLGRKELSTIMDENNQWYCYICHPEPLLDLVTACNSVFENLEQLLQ


Key:
Experiment in all cases: peptide microarray binding signal (635 nm), min-max normalized on array (fraction of array maximum); higher = stronger binding
[1] = target: T1, HaloTag-ATRX ADD domain (163-292)
Outline: (§1)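 Binding signal is the mean intensity of triplicate spots, min-max scaled within each library. Histone 13-mer peptide–cellulose conjugates were spotted in triplicate on nitrocellulose with a Cy3 tracer and blocked overnight at 4°C. Probing lasted 1 h at 4°C, either with biotin-labelled HaloTag reader fusions (10 nM to 1 μM) and streptavidin-Alexa Fluor 647 or with rabbit histone antibodies (1:10,000 to 1:2,000) and anti-rabbit Alexa 647. An Axon GenePix 4000B read signal at 635 nm and misprints at 532 nm.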

[2] = target: HaloTag-ING2 PHD (mouse Ing2 200-280)
Outline: as §1

[3] = target: anti-H3K4me3 antibody ab8580
Outline: as §1

[4] = target: anti-H3K9me3 antibody ab8898
Outline: as §1

[5] = peptide region: Unmod H2B variant, binder concentration: 50 nM
[6] = peptide region: Unmod H2B variant, binder concentration: 500 nM
[7] = peptide region: Unmod H2B variant, binder concentration: 10 nM
[8] = peptide region: Unmod H2B variant, binder concentration: 100 nM
[9] = peptide region: Unmod H2B variant, binder concentration: 1:2,000 dilution
[10] = peptide region: Unmod H2B variant, binder concentration: 1:10,000 dilution
[11] = peptide region: Unmod H3 variant, binder concentration: 50 nM
[12] = peptide region: Unmod H3 variant, binder concentration: 500 nM
[13] = peptide region: Unmod H3 variant, binder concentration: 10 nM
[14] = peptide region: Unmod H3 variant, binder concentration: 100 nM
[15] = peptide region: Unmod H3 variant, binder concentration: 1:2,000 dilution
[16] = peptide region: Unmod H3 variant, binder concentration: 1:10,000 dilution

Binder | peptide microarray binding signal [1, 5] | peptide microarray binding signal [1, 6] | peptide microarray binding signal [2, 7] | peptide microarray binding signal [2, 8] | peptide microarray binding signal [3, 9] | peptide microarray binding signal [3, 10] | peptide microarray binding signal [4, 9] | peptide microarray binding signal [4, 10] | peptide microarray binding signal [1, 11] | peptide microarray binding signal [1, 12] | peptide microarray binding signal [2, 13] | peptide microarray binding signal [2, 14] | peptide microarray binding signal [3, 15] | peptide microarray binding signal [3, 16] | peptide microarray binding signal [4, 15] | peptide microarray binding signal [4, 16]
EGTKAVTKYTSAK [Unmod H2B variant E G T K A V T K Y T S A K] | 0.0108 ± 0.00025 | 0.0351 ± 0.00073 | 0.00776 ± 0.00021 | 0.0322 ± 0.0032 | 0.00196 ± 9.7e-05 | 0.0028 ± 0.00015 | 0.000544 ± 1.7e-05 | 0.00115 | – | – | – | – | – | – | – | –
VREIAQDFKTDLR [Unmod H3 variant V R E I A Q D F K T D L R] | – | – | – | – | – | – | – | – | 0.00495 ± 9.5e-05 | 0.0115 ± 0.00061 | 0.00853 ± 0.00018 | 0.0134 ± 0.00073 | 0.00247 ± 5.5e-05 | 0.00474 ± 0.00018 | 0.00248 ± 0.00019 | 0.00259 ± 9.2e-05
ALQEACEAYLVGL [Unmod H3 variant A L Q E A C E A Y L V G L] | – | – | – | – | – | – | – | – | 0.00166 ± 5.9e-05 | 0.00148 ± 3.6e-05 | 0.00179 ± 2.8e-05 | 0.00163 ± 4.4e-05 | 0.0004342 ± 4.3e-06 | 0.000628 ± 6.7e-06 | 0.000393 ± 1.4e-05 | 0.000519 ± 5.6e-06
TGGKAPRKQLATK [Unmod H3 variant T G G K A P R K Q L A T K] | – | – | – | – | – | – | – | – | 0.00389 ± 0.00042 | 0.00729 ± 0.00021 | 0.00788 ± 0.00069 | 0.00985 ± 0.00081 | 0.00126 ± 8.1e-05 | 0.001541 ± 1.5e-05 | 0.000876 ± 2.6e-05 | 0.000807
KHAVSEGTKAVTK [Unmod H2B variant K H A V S E G T K A V T K] | 0.00533 ± 0.00061 | 0.00738 ± 0.00021 | 0.00406 ± 5.6e-05 | 0.0122 ± 0.00094 | 0.000906 ± 6.3e-05 | 0.0012 ± 3.2e-05 | 0.000378 ± 7.5e-06 | 0.000865 ± 9e-06 | – | – | – | – | – | – | – | –
PGELAKHAVSEGT [Unmod H2B variant P G E L A K H A V S E G T] | 0.01009 ± 9.9e-05 | 0.0228 ± 0.001 | 0.0117 ± 0.00035 | 0.0287 ± 0.0019 | 0.0133 ± 0.0011 | 0.0163 ± 0.00093 | 0.00447 ± 0.00018 | 0.00484 ± 7.1e-05 | – | – | – | – | – | – | – | –
RKSAPSTGGVKKP [Unmod H3 variant R K S A P S T G G V K K P] | – | – | – | – | – | – | – | – | 0.002821 ± 2.4e-05 | 0.0103 ± 0.00037 | 0.00674 ± 8.2e-05 | 0.0212 ± 0.0031 | 0.000963 ± 5e-05 | 0.000799 ± 8.3e-06 | 0.000468 ± 9e-06 | 0.000634
RKSAPATGGVKKP [Unmod H3 variant R K S A P A T G G V K K P] | – | – | – | – | – | – | – | – | 0.00398 ± 4.1e-05 | 0.0111 ± 0.0002 | 0.008 ± 0.00021 | 0.021 ± 0.00036 | 0.000831 ± 5.9e-05 | 0.001312 ± 1.3e-05 | 0.000529 ± 1.3e-05 | 0.000692 ± 7.3e-06
ATGGVKKPHRYRP [Unmod H3 variant A T G G V K K P H R Y R P] | – | – | – | – | – | – | – | – | 0.00552 ± 0.0011 | 0.00938 ± 0.0008 | 0.00537 ± 0.00055 | 0.0186 ± 0.0068 | 0.000585 ± 3.7e-05 | 0.000456 ± 1.3e-05 | 0.000227 ± 7.1e-06 | 0.000461 ± 8.7e-06
TARKSTGGKAPRK [Unmod H3 variant T A R K S T G G K A P R K] | – | – | – | – | – | – | – | – | 0.00552 ± 0.00053 | 0.0118 ± 0.00044 | 0.00633 ± 0.00044 | 0.019 ± 0.0047 | 0.001 ± 4.5e-05 | 0.00114 ± 1.2e-05 | 0.000664 ± 1.2e-05 | 0.000923 ± 9.6e-06
ARTKQTARKSTGG [Unmod H3 variant A R T K Q T A R K S T G G] | – | – | – | – | – | – | – | – | 0.00445 ± 0.00012 | 0.00991 ± 0.00023 | 0.00824 ± 0.00015 | 0.01502 ± 0.00015 | 0.0014 ± 4.3e-05 | 0.00205 ± 7.6e-05 | 0.00101 ± 3.2e-05 | 0.00115
QDFKTDLRFQSSA [Unmod H3 variant Q D F K T D L R F Q S S A] | – | – | – | – | – | – | – | – | 0.00483 ± 6.5e-05 | 0.011 ± 0.00018 | 0.00973 ± 0.00021 | 0.0168 ± 0.0012 | 0.00276 ± 8.1e-05 | 0.00542 ± 0.0011 | 0.00157 ± 6.5e-05 | 0.00202 ± 3.2e-05
EIQTAVRLLLPGE [Unmod H2B variant E I Q T A V R L L L P G E] | 0.0176 ± 0.00047 | 0.041 ± 0.0018 | 0.0245 ± 0.0014 | 0.0434 ± 0.0033 | 0.00893 ± 0.00076 | 0.0164 ± 0.00068 | 0.00628 ± 0.00047 | 0.0106 ± 0.0002 | – | – | – | – | – | – | – | –
ALQEASEAYLVGL [Unmod H3 variant A L Q E A S E A Y L V G L] | – | – | – | – | – | – | – | – | 0.001818 ± 8.5e-06 | 0.00233 ± 5.1e-05 | 0.00292 ± 5.6e-05 | 0.00206 ± 7.3e-05 | 0.0004719 ± 4.7e-06 | 0.000799 ± 8.3e-06 | 0.000453 ± 1.5e-05 | 0.000634
EGTKAVTKYTSSK [Unmod H2B variant E G T K A V T K Y T S S K] | 0.00473 ± 0.00015 | 0.00681 ± 0.00052 | 0.00561 ± 0.00046 | 0.01276 ± 6.8e-05 | 0.00121 ± 0.00013 | 0.001712 ± 1.6e-05 | 0.000468 ± 9e-06 | 0.000923 ± 9.6e-06 | – | – | – | – | – | – | – | –
ATKAARKSAPATG [Unmod H3 variant A T K A A R K S A P A T G] | – | – | – | – | – | – | – | – | 0.00646 ± 0.00048 | 0.0104 ± 0.0015 | 0.00776 ± 0.00056 | 0.015 ± 0.0022 | 0.00119 ± 3.4e-05 | 0.001712 ± 1.6e-05 | 0.00142 ± 9.9e-05 | 0.00127 ± 1.3e-05
PFQRLVREIAQDF [Unmod H3 variant P F Q R L V R E I A Q D F] | – | – | – | – | – | – | – | – | 0.0275 ± 0.0017 | 0.0328 ± 0.0016 | 0.01385 ± 8.4e-05 | 0.0259 ± 0.0054 | 0.00315 ± 0.00022 | 0.00759 ± 0.00028 | 0.00316 ± 0.00013 | 0.00427 ± 5.7e-05
ATKAARKSAPSTG [Unmod H3 variant A T K A A R K S A P S T G] | – | – | – | – | – | – | – | – | 0.00285 ± 0.00016 | 0.00757 ± 0.00026 | 0.0164 ± 0.0095 | 0.00943 ± 0.00062 | 0.00109 ± 3.3e-05 | 0.001312 ± 1.3e-05 | 0.000695 ± 2.7e-05 | 0.000923 ± 9.6e-06
VGLFEDTNLCAIH [Unmod H3 variant V G L F E D T N L C A I H] | – | – | – | – | – | – | – | – | 0.00179 ± 3.6e-05 | 0.0031 ± 4.8e-05 | 0.002686 ± 1.5e-05 | 0.00241 ± 4e-05 | 0.000472 ± 9.3e-06 | 0.000628 ± 6.7e-06 | 0.000287 ± 7.8e-06 | 0.000807
PRKQLATKAARKS [Unmod H3 variant P R K Q L A T K A A R K S] | – | – | – | – | – | – | – | – | 0.00345 ± 4.2e-05 | 0.0108 ± 0.00017 | 0.00722 ± 0.00031 | 0.0163 ± 0.00099 | 0.00119 ± 3.4e-05 | 0.0012 ± 1.2e-05 | 0.000785 ± 1.3e-05 | 0.000923 ± 9.6e-06
